AHR activator: human AHR activation; activation, % at 5 µM; 320,000 tested, 2.5% active; AHR-responsive luciferase reporter cells, luminescence; P35869; in the data active = activation above about 47%;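 note: 0% = vehicle wells and 100% = reference agonist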
Target sequence (P35869 whole entry, looked up): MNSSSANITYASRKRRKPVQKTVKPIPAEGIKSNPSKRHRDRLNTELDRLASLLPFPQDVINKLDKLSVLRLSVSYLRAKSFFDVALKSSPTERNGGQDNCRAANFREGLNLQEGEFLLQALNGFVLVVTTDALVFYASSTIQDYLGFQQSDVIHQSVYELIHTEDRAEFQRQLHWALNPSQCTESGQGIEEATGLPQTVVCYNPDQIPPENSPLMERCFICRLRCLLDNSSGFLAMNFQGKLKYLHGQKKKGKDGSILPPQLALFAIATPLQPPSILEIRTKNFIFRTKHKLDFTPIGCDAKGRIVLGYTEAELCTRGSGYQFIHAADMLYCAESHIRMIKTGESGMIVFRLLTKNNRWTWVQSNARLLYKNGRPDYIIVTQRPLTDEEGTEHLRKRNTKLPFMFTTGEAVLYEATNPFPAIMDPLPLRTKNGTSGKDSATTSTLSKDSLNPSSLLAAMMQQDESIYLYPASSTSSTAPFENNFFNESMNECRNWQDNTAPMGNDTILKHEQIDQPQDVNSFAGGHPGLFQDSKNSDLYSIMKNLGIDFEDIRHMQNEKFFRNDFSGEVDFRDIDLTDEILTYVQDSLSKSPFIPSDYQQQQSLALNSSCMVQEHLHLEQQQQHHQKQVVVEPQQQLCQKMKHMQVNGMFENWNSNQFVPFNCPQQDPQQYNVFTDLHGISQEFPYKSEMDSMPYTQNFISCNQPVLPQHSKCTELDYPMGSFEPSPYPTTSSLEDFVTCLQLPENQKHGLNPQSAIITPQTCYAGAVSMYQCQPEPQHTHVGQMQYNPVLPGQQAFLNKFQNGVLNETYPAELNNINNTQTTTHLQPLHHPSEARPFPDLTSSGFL
hgDAF-12 ag: hgDAF-12 agonism, primary luciferase screen; activation, % at 6.8 µM; HEK293 GAL4-hgDAF12 UAS-luciferase reporter, agonist luminescence; normalized to butyrate control; 370,000 tested, 1.8% active;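 active = activation above a cutoff set at the mean of all screened compounds plus 3 SD, cut at about 10% in these data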;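 note: 0% = DMSO wells and 100% = sodium butyrate wells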
hcDAF12 agonist: activates DAF-12 receptor from parasite H. contortus; 370,000 tested, 1.4% active; activation, % at 6.8 µM; HEK293 hcDAF-12 lit1-tk-luc reporter, luminescence; 0% DMSO, 100% Δ7-dafachronic acid; AID 652067;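 active = activation above the mean of all tested compounds plus 3 SD, cut at about 5.5% in these data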;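 note: 100% = response to 3 µM Δ7-dafachronic acid high control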
DAX1 inh-1: blocks DAX1 repression of SF-1 activated StAR promoter; HEK293T StAR-luciferase reporter, SF-1/DAX-1 repression relief; AID 652010; inhibition, % at 6.8 µM; 370,000 tested, 1.1% active;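 active = inhibition above the mean over all tested compounds plus 3 SD, cut at about 3.6% in these data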;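 note: 0% = DAX-1 cells with DMSO and 100% = cells lacking DAX-1 with DMSO; higher inhibition means more luminescence from relief of DAX-1 repression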
ssDAF12 agonist: S. stercoralis DAF-12 activation, primary screen | HEK293 ssDAF-12/GRIP1 lit1-tk-luc reporter, luminescence; % of 3 µM dafachronic acid response | activation, % at 6.8 µM | 370,000 tested, 1% active | AID 652126;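 active = activation above the mean over all tested compounds plus 3 SD, cut at about 0.9% in these data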;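 note: 0% = DMSO-only wells and 100% = 3 µM delta7-dafachronic acid wells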
DAX1 inh-2: inhibitors of human orphan nuclear receptor DAX1 (NR0B1). HEK293 Gal4-DAX1 luciferase reporter, luminescence. inhibition, % at 6.75 µM. 340,000 tested, 0.99% active. AID 504766;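 active = inhibition above the mean over all tested compounds plus 3 SD, cut at about 4.2% in these data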;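 note: 0% = DAX1-transfected cells with DMSO and 100% = empty-vector control cells with DMSO; inhibition shows as a rise in luminescence from relieved DAX1 repression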
* = called active by the depositor; / = no result shown. An excerpt weighted towards active compounds, which were near 5.7% of everything screened.

SMILES	AHR activator	hgDAF-12 ag	hcDAF12 agonist	DAX1 inh-1	ssDAF12 agonist	DAX1 inh-2
Cc1cccc(OCC(=O)NC(C)C(=O)N/N=C/c2c(OCc3ccccc3)ccc3ccccc23)c1 (configuration not stated)	88*	/	/	/	/	-1
Cc1csc(NC(=O)c2cccs2)n1	17	6	2	2	-1	0
O=C1C=C(c2ccc3c(c2)OCO3)C[C@@H](c2ccc3c(c2)OCO3)C1	61*	0	-2	0	-1	1
COc1ccccc1OCCNC(=O)CCNS(=O)(=O)c1ccc(C)cc1	/	2	-2	0	-1	-1
O=C(Nc1ccccc1F)Nc1ccccc1Br	12	2	-1	0	-1	-1
Cc1ccc(NC(=O)c2ccc(F)cc2F)cc1NS(C)(=O)=O	61*	2	1	0	-1	/
O=C(N/N=C\c1cccc(OC(=O)c2ccco2)c1)c1ccc2c(c1)OCO2	3	12*	2	3	0	0
O=C(NNC(=O)c1ccccc1Br)c1ccccc1Cl	1	0	0	1	0	5.5*
O=C(Nc1nc2ccc(Cl)cc2s1)[C@@H]1CCCN1C(=O)c1cccs1	30	10	5.7*	1	0	1
Cc1occc1-c1nc(-c2ccncc2)no1	-1	7	-1	0	-1	0
CCOCC(=O)Nc1cccc(SC)c1	2	-1	-1	1	-1	1
COc1ccccc1Nc1nc(NCCCN(C)C)nc(N)c1[N+](=O)[O-]	62*	2	-1	0	-1	2
O=c1c2ccccc2nnn1CSc1nnnn1-c1ccc(O)cc1	2	-2	4	0	-2	0
COc1c(S(=O)(=O)N2CCN(c3ccc(F)cc3)CC2)ccc(Cl)c1Cl	0	0	-2	0	-2	-1
Clc1ccc(OCCn2ccnc2)c2ccccc12	74*	-1	-2	0	-1	2
CCCCC(=O)Nc1ccc2c(c1)nc1n2CCN(CCOC)C1	/	0	-1	0	-2	/
COc1cc(/C=N/NC(=O)CC2(C)OCCCO2)ccc1OCc1ccccc1	20	3	1	1	-1	1
Cc1cc(NC(=O)CSc2nnc(-c3ccc4c(c3)OCCO4)o2)no1	26	10	4	3.9*	0	-1
COc1ccccc1NC(=O)C/C(C)=N/NC(=O)c1ccccn1	12	13*	4	2	0	3
O=C(OCc1cc2ccccc2[nH]c1=O)C1CCCO1 (configuration not stated)	3	2	2	1	-1	1
Cc1sc(NC(=O)c2c(F)cccc2F)nc1-c1ccccc1	65*	0	-2	-1	-1	-2
Cc1cccc(N=C2NN=C(c3ccc4c(c3)OCCO4)CS2)c1	-6	9	2	3	0	3
Cc1ccc(S(=O)(=O)Oc2ccc(/C=N/NC(=O)c3cccnc3)cc2)cc1	21	1	0	-1	-1	-2
C=CCn1c(N)c(C(=O)OCCC)c2nc3ccccc3nc21	20	-3	-3	-1	-1	0
CCN(CC)C(=S)SCC(=O)c1ccccc1	5	11*	2	2	0	4
SMILES	AHR activator	hgDAF-12 ag	hcDAF12 agonist	DAX1 inh-1	ssDAF12 agonist	DAX1 inh-2
OCCc1ccc(NCCc2cccs2)cc1	/	11*	5	3	-1	/
O=S(=O)(Nc1cccc(-c2ccc(N3CCCCCC3)nn2)c1)c1ccc(C(F)(F)F)cc1	6	5	6.4*	0	0	0
CCn1c(CNc2ccc(Cl)cc2)nnc1SCc1ccc(C)cc1	50*	0	1	-1	-1	-1
COc1ccc(C(=O)O/N=C(\N)c2ccncc2)cc1OC	19	5	0	0	-1	1
O=C(Nc1cccc([N+](=O)[O-])c1)Nc1cccc([N+](=O)[O-])c1	2	0	-2	-1	-2	0
Nc1nonc1-n1nnc(C(=O)N/N=C/c2cccc(Cl)c2)c1CN1CCCC1	0	0	2	1	-1	1
CCOc1ccccc1Nc1nnc(SCC(=O)Nc2nc(-c3ccc(OC)cc3)cs2)s1	38	-1	0	0	-1	-1
O=C(Nc1cc(Cl)ccc1Cl)c1noc2c1CCCC2	75*	3	0	0	0	0
CCN(CC)c1ccc(/C=N/NC(=O)c2c[nH]c3ccccc23)cc1	50*	5	5.9*	-1	-1	-1
CN(Cc1ccon1)C(=O)CCc1nnc(Cc2ccc(-c3ccccc3)cc2)o1	1	0	-1	-1	-1	0
OC(COc1ccc(Cl)cc1Cl)Cn1ccnc1 (configuration not stated)	47*	-2	0	0	-1	-1
C=CCc1cc(C=O)cc(OCC)c1O	12	2	-1	0	-2	0
O=C(NC1CC1)C1=C[C@@H](c2ccc(C(F)(F)F)cc2)C[C@@H](OCCCCO)O1	12	8	0	0	0	0
O=C(N/N=C/c1cc(Br)c(O)c(Br)c1O)c1cccnc1	13	0	0	0	-1	1
CC(Nc1ccccc1)C(=O)Nc1ccc(F)cc1 (configuration not stated)	10	0	1	0	-1	1
CC(C)c1ccc(NC(=O)C2=NNC(=O)CC2)cc1	1	7	3	2	-1	5.3*
O=C(NCc1ccc(F)cc1)c1ccncc1	4	3	-1	0	-1	4.4*
CC1CCCCN1Cc1c(O)ccc2c(=O)c(-c3ccc(Cl)cc3)coc12 (configuration not stated)	0	1	5.8*	0	0	1
Cc1ccc(C2(COC(=O)C(C)C)CO2)c(OC(=O)C(C)C)c1 (configuration not stated)	0	2	0	0	-2	4.6*
CCOc1ccc(C2N(c3ccc(OC)cc3)C(=O)C3CCCN32)cc1OC (configuration not stated)	-1	1	-1	0	-2	4.8*
CCCOc1ccc(-c2c(C(=O)N/N=C(\C)c3cccnc3)nnn2-c2nonc2N)cc1	56*	5	0	0	-1	0
COc1ccc(Nc2nccc(-c3ccc([N+](=O)[O-])cc3)n2)cc1	61*	0	-3	-1	-1	0
O=C1CN(C(=O)CSc2nc3ccccc3c(=O)n2CC2CCCO2)c2ccccc2N1 (configuration not stated)	1	-2	0	-1	-1	-1
O=C(NCC(c1ccco1)N1CCCC1)c1cc2ccccc2s1 (configuration not stated)	14	3	1	1	0.9*	1

Bioassay records as filed in PubChem BioAssay.
